Sm TGR block: S. mansoni TGR enzyme inhibition. Q962Y6. purified TGR, DTNB reduction, TNB absorbance 405 nm. Potency, µM (doses to about 114 µM), for inactives: top-dose activity change, negative = inhibition, most hits filed as inhibitors. actives 3% (n = 360,000). AID 485364; also: nearly all actives have a fitted effect of over 60% in size
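TGR 20 nM + NADPH 100 uM (dispensed conc.), cpd preinc 15 min RT; start with NADPH (500 uM addition) then DTNB (15 mM addition). Kinetic TNB absorbance, 405 nm filter. Four-parameter Hill fit across titration.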
AmpC inh no detg: inhibitors of E. coli AmpC beta-lactamase without detergent. P00811. AmpC nitrocefin hydrolysis, absorbance 480 nm, 0.0001% Triton. Potency, µM (highest dose often 57.1 µM), for the others: top-dose activity change, negative = inhibition, actives largely listed as inhibitors. actives 0.52% (n = 330,000). AID 485341;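 also: plate controls were no compound for no effect and no enzyme for full effect; nearly all actives have a fitted effect of over 20% in size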
Target sequence (P00811 whole entry, looked up): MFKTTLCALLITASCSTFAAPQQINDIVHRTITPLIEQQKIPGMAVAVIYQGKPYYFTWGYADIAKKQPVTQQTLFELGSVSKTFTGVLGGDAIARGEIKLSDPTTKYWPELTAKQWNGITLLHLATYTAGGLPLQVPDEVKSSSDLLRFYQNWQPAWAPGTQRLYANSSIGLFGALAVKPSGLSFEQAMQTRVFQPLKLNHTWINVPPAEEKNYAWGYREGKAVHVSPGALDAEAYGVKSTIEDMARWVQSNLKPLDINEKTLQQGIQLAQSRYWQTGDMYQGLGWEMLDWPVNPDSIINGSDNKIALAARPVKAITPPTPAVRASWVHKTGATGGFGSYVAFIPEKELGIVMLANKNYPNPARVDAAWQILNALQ
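20 mM phosphate pH 7.0 + 0.01% (detergent screen) or 0.0001% Triton X-100; 5.3 nM AmpC reagent; cpd preinc 15 min RT; nitrocefin (800 uM stock) to start; A480 q20 s × 4 min; Activity was normalised to no-enzyme and no-compound control wells.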
AmpC detergent: AmpC beta-lactamase inhibition with detergent present. AmpC hydrolysis of nitrocefin, absorbance 480 nm, 0.01% Triton. AID 485294. actives 0.041% (n = 370,000). Potency, µM (series often up to 114 µM), inactives show at the highest dose activity change, negative = inhibition, hits mostly inhibitors. P00811;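 also: 0% = no-compound wells and -100% = no-enzyme wells; nearly all actives have a fitted effect of over 25% in size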
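AmpC (5.3 nM in the dispensed reagent) in 20 mM phosphate pH 7.0 with 0.01% (detergent screen) or 0.0001% Triton X-100 was preincubated with compounds for 15 min at room temperature. Nitrocefin was then added from an 800 uM solution, and hydrolysis was followed at 480 nm.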
* hit, by the source's call; ? = inconclusive; nt = not tested or not shown; [ ] = dose if it differs, or a comment. An excerpt weighted towards active compounds, which were near 3.3% of everything screened. Calls follow the shape of the dose curve; as a rule, active = well fitted curve in the direction sought with a large enough effect; inconclusive = small, poorly fitted or top-dose-only effect, or another doubt; inactive = no such curve, though single readings can be large; an effect the other way counts as inactive or inconclusive. Unless noted, % is scaled to controls: 0 for no effect and ±100 for the full control effect; potency is read from the fitted curve at half-maximal effect.

SMILES	Sm TGR block	AmpC inh no detg	AmpC detergent
CCS(=O)(=O)C1=NN2C(=N)/C(=C\c3ccc(OC(=O)c4ccco4)c(Br)c3)C(=O)N=C2S1	44.7µM*	-43.8%	1.6%
COc1ccc(N=c2ssnc2Cl)cc1	56.2µM*	-26.6%	?
COc1ccc(-c2noc(CN3CCCC(OCc4ccccn4)C3)n2)cc1 (stereo not given)	35.5µM*	84.6%	3.2%
O=C(c1ccccc1)c1ccc(C(=O)N2CCOCC2)cc1	0.0%	-18.5%	-14.0%
O=C(CSc1ccc2nnc(-c3cccc(F)c3)n2n1)NCc1ccco1	?	-10.6%	-9.9%
O=C(c1nc2ccc(Cl)cn2c1CN1CCCC(CO)C1)N1CCc2ccccc2C1 (stereo not given)	-14.1%	51.1%	-0.6%
CCn1nc([N+](=O)[O-])c(C(C#N)c2nc3ccccc3n2C)c(Cl)c1=O (stereo not given)	14.1µM*	-36.4%	-11.5%
CCCN(CC(=O)Nc1ccccc1C)C(=O)/C=C/c1ccc(S(=O)(=O)N2CCCCCC2)cc1	-2.1%	24.1%	-2.0%
CCCn1nnc(NC(=S)NC(=O)C(C)(C)C)n1	-24.2%	-12.8%	?
Cc1cc(Nc2cccc(Cl)c2C)n2nc(Cc3ccccc3)nc2n1	1.7%	nt	19.5%
Cc1ccc(NC(=O)C(OC(=O)c2ccc(O)cc2)c2ccccc2)cc1Cl (stereo not given)	3.0%	7.08µM*	-3.4%
O=C(CSc1nnc(Cc2ccccc2)n1Cc1ccccc1)NCc1ccco1	-33.0%	10.3%	-5.7%
Cc1ccc(/C=C/C(=O)NCc2ccco2)o1	12.6µM*	-30.4%	-8.5%
COCCNC(=O)c1ccc(-c2nc(CS(=O)(=O)c3ccccc3)c(C)o2)cc1	22.4µM*	nt	-1.5%
COc1ccc(OC2CCN(S(=O)(=O)c3ccc(OC)c(OC)c3)CC2)cc1	-11.1%	62.1%	-0.1%
CCOc1ccccc1CNC(=O)c1c(C)oc2ncnc(N3CCOCC3)c12	8.8%	nt	17.3%
Cn1c(=O)oc2cc(S(=O)(=O)Nc3ccccc3)ccc21	8.3%	-40.4%	-1.5%
COC(=O)c1ccc(NC(=S)NC(=O)c2c(Cl)cnn2C)cc1	-3.1%	?	12.7%
CCCOc1ccc(CN(C(=O)c2nc(SC(C)C)ncc2Cl)C2CCS(=O)(=O)C2)cc1 (stereo not given)	1.6%	nt	15.5%
Cc1ccn2c(c1)nc(=S)n2C(=O)c1ccccc1	0.0%	-9.3%	?
CC(C)N1CCN(Cc2ccc3c(c2)OCCO3)CC1CCO (stereo not given)	?	-15.1%	-1.0%
CC(Sc1nc(-c2ccco2)nc2c1c(=O)n(C)c(=O)n2C)C(=O)O (stereo not given)	39.8µM*	-24.9%	-1.6%
Cc1cccc(C)c1NC(=O)c1nc(S(=O)(=O)Cc2ccccc2)ncc1Cl	12.6µM*	-32.3%	-2.1%
CNC(=O)/C(C#N)=c1\s/c(=C/C(=O)OC)c(=O)n1-c1ccccc1	1.5%	-27.2%	?
CCC(=O)Nc1ccc(N2CCCCC2)c(C(=O)Nc2ccc(OC)cc2)c1	-10.1%	-11.9%	-1.2%
SMILES	Sm TGR block	AmpC inh no detg	AmpC detergent
COc1ccccc1CN1CC(C(=O)NCc2ncccc2C)CCC1=O (stereo not given)	0.0%	-12.1%	?
CCn1nc(C)c(NC(=O)CCCSc2nc(-c3ccco3)cc(C(F)(F)F)n2)c1C	50.1µM*	191.9%	?
CC(C)N(C(=NCc1ccccc1)NC(=O)c1ccccc1)C(C)C	-0.7%	81.7%	?
COc1ccccc1CNC(=O)C(=O)NCC(c1ccco1)S(=O)(=O)c1cccs1 (stereo not given)	8.91µM*	nt	0.0%
COc1ccc(NCc2cccn2-c2nnc(N3CCCCC3)s2)cc1OC	44.7µM*	nt	-3.2%
Cc1cccc(-c2noc(CCC(=O)NCc3ccco3)n2)c1	-6.1%	-13.8%	-3.0%
CN(CC(=O)NCc1ccco1)S(=O)(=O)c1ccc(F)cc1	-6.8%	1.6%	?
Cc1cccc(NC(=O)Nc2ccc(S(N)(=O)=O)cc2)c1	-11.2%	-44.5%	1.7%
CCn1cnc2c(=O)oc3ccc(S(=O)(=O)Nc4ccc(OC)cc4)cc3c21	2.4%	nt	6.4%
Cc1cccc(C)c1N/C=C/c1onc(C)c1[N+](=O)[O-]	89.1µM*	nt	-2.2%
CC(C)(C)NC(=O)NC(=O)COC(=O)Cc1coc2ccc3ccccc3c12	1.7%	-22.5%	-16.0%
Cc1ccc(S(=O)(=O)Cc2nc(-c3ccc(C(=O)NCCCOC(C)C)cc3)oc2C)cc1	-34.9%	nt	22.5%
CCCc1cc(C(=O)N/N=C/c2cccn2C)cs1	1.4%	-30.7%	11.2%
COc1cc(NS(=O)(=O)c2ccc(NC(=S)NC(=O)c3ccc(F)cc3)cc2)nc(OC)n1	31.6µM*	-43.9%	-8.5%
CN(CC(=O)NCc1ccccc1Cl)S(=O)(=O)c1ccc2c(c1)n(C)c(=O)c(=O)n2C	-13.9%	3.2%	1.0%
CCOC(=O)c1c(C)[nH]c(C)c1S(=O)(=O)N1CCCC(C(=O)Nc2ccc(C)c(N(C)C)c2)C1 (stereo not given)	-5.8%	nt	2.0%
COc1ccc(C)cc1N(C)C(=O)c1sc2nc3n(c(=O)c2c1C)CCCCC3	22.4µM*	nt	-2.5%
C=CCOn1c(=O)c(-c2ccc(OC)cc2)[n+]([O-])c2ccccc21	-4.5%	-4.1%	?
Cc1cccc(CS(=O)(=O)c2ncc(Cl)c(C(=O)NCc3ccccc3)n2)c1	7.94µM*	-27.6%	-0.2%
O=C(CNC(=O)c1ccc(Cl)cc1)OCCCOC(=O)CNC(=O)c1ccc(Cl)cc1	-1.0%	21.6%	-0.4%
Cc1ccccc1-n1nc(CO)c(C(=O)NCCc2ccccc2)n1	2.9%	nt	11.4%
C=CCn1c(SCC(=O)NCc2ccc3c(c2)OCO3)nnc1-c1cccnc1	-1.1%	-8.5%	-5.7%
Cc1ccc(-c2cc(C(=O)N3CC(C)CC(C)C3)c3ccccc3n2)o1 (stereo not given)	22.4µM*	5.7%	0.0%
Cc1nn(C)c(C)c1NC(=O)CCSc1nc(-c2ccco2)cc(C(F)(F)F)n1	?	131.9%	-5.8%
CCOc1ccc(-c2cccc(NC(=O)c3ccco3)c2)nn1	-4.9%	-29.5%	-10.7%
SMILES	Sm TGR block	AmpC inh no detg	AmpC detergent
COc1cc(/C=C/C(=O)OCC(=O)c2ccc(S(=O)(=O)N3CCCCC3)cc2)cc(OC)c1OC	8.8%	-14.5%	-2.1%
COc1ccc(NC(=O)CSc2sc3c(O)cc(=O)[nH]c3c2C#N)c(OC)c1	-14.5%	-44.8%	6.1%
COC(C[C@H](O)CC(=O)[C@H](C)OCc1ccccc1)OC	44.7µM*	-10.1%	-12.2%
CCN(CC)C(=O)c1sc2c(c1C)c(=O)n(Cc1ccccc1)c(=O)n2Cc1ccccc1C	0.2%	nt	9.0%
Cn1nnnc1SCCCNCc1cccc(OCc2ccccc2)c1	25.1%	nt	8.7%
COc1cc(C)c(C(=O)Oc2cc(C)c(C(=O)O)c(O)c2)c(O)c1	-0.4%	-21.4%	3.7%
O=C(O)c1[nH]c2ccccc2c1C(c1cc(Br)ccc1O)c1c(C(=O)O)[nH]c2ccccc12	-15.8%	-18.1%	-13.2%
COc1ccc2nc(NC(=O)c3nc(S(=O)(=O)Cc4cccc(C)c4)ncc3Cl)sc2c1	?	nt	7.4%
COc1ccc(/C(C)=N/N2C(C)CCCC2C)c(OC)c1 (stereo not given)	-2.5%	20.5%	-0.9%
Cc1ccc(C(=O)CN2CCN(c3ccccn3)CC2)c(C)c1	14.1µM*	0.3%	3.7%
CCOC(CC(=O)NNC(=O)c1c(-c2ccccc2Cl)noc1C)OCC	31.3%	-12.1%	1.3%
Cn1ncc([N+](=O)[O-])c1C(=O)Nc1nccs1	-1.5%	-7.7%	-14.2%

Assay outcomes (PubChem)
